Binding signal data for 15 sequences are collected here from PMC3218832.

Targets include RELARELA (p65 homodimer) (Homo sapiens, UniProt Q04206 1-307); p50p50 homodimer (Homo sapiens, UniProt P19838 7-356); RELB subunit;p50 subunit (Homo sapiens;Homo sapiens, UniProt Q01201;P19838 120-401;7-356).
What all share (experiment): protein binding microarray; high values mean tight binding
Conditions in all cases: dsDNA, one strand shown

For another experiment, the target named is T1, p52p52 homodimer (Homo sapiens, UniProt Q00653 4-332).
T1 sequence: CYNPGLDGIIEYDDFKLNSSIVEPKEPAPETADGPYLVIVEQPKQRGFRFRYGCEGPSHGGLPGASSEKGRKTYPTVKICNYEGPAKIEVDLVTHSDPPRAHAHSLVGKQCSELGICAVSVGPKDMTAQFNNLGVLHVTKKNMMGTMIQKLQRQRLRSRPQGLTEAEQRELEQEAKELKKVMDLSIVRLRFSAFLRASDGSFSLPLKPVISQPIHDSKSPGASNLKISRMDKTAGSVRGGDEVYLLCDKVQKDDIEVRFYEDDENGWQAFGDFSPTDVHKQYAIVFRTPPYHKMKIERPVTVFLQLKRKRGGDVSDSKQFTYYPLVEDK

Experiment [1] has as its target RELA (p65) subunit of heterodimer;p50 subunit (Homo sapiens;Homo sapiens, UniProt Q04206;P19838 1-307;7-356).
Experiment [2] deals with RELA (p65) subunit of heterodimer;p52 subunit (Homo sapiens;Homo sapiens, UniProt Q04206;Q00653 1-307;4-332).
In a further experiment the target is T2, RELB subunit;p52 subunit (Homo sapiens;Homo sapiens, UniProt Q01201;Q00653 120-401;4-332).
T2 sequence 1: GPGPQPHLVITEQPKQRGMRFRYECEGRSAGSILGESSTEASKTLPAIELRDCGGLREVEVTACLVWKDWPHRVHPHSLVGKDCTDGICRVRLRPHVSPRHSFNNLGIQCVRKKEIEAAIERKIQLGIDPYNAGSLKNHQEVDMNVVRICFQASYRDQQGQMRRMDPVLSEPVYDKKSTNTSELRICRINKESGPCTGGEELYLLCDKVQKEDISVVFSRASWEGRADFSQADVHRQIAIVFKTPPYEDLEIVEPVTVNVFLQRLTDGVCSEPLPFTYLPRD
T2 sequence 2: T1 sequence

For experiment [3], the target named is C-Rel subunit;p50 subunit (Homo sapiens;Homo sapiens, UniProt Q04864;P19838 1-285;7-356).
Experiment [4] addresses T3, C-Rel subunit;p52 subunit (Homo sapiens;Homo sapiens, UniProt Q04864;Q00653 1-285;4-332).
T3 sequence 1: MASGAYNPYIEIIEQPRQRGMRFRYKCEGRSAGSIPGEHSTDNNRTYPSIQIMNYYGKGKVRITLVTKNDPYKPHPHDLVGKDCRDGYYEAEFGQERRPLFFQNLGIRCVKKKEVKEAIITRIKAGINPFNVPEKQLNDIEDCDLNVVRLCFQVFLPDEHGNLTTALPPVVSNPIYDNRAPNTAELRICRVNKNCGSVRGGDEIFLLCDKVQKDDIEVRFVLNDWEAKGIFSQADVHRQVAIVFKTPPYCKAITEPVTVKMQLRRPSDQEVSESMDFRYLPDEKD
T3 sequence 2: T1 sequence

p50p50 homodimer, sequence (P19838 7-356): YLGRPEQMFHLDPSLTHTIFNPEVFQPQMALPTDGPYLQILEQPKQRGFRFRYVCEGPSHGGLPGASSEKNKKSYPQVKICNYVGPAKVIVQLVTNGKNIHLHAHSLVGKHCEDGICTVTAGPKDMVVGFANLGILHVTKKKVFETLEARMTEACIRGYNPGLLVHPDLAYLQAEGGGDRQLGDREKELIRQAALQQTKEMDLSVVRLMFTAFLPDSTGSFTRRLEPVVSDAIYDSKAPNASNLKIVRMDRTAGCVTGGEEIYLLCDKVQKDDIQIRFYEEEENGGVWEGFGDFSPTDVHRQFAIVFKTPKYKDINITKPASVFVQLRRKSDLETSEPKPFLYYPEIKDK
RELA (p65) subunit of heterodimer;p50 subunit, sequence (Q04206 1-307, chain 1 of 2): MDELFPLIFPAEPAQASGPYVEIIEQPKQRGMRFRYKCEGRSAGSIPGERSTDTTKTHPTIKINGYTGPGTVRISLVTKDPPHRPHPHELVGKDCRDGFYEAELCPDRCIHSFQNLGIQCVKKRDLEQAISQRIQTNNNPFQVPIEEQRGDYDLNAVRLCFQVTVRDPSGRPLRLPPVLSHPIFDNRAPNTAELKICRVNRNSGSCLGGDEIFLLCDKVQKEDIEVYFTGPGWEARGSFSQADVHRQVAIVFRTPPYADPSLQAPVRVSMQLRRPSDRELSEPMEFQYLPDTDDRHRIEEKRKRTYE
RELA (p65) subunit of heterodimer;p50 subunit, sequence (P19838 7-356, chain 2 of 2): as the sequence (P19838 7-356) above
RELARELA (p65 homodimer), sequence (Q04206 1-307): as the sequence (Q04206 1-307, chain 1 of 2) above

In the case of GGATATCTCCC, the binding signal with RELARELA (p65 homodimer) was 0.156 z-score; in the experiment with p50p50 homodimer, 0.192 z-score; with p52p52 homodimer, 0.0332 z-score; in experiment [1], 0.149 z-score; in experiment [2] it was 0.0232 z-score; with RELB subunit;p50 subunit it was 0.028 z-score. Besides, the binding signal in the experiment with RELB subunit;p52 subunit is -0.143 z-score; in experiment [3] it was -0.122 z-score; in [4] it was -0.036 z-score.
Consider AAGGAACCCCT, for which the binding signal with RELARELA (p65 homodimer) was -0.469 z-score; with p50p50 homodimer it was 0.961 z-score; with p52p52 homodimer it was 0.532 z-score; in experiment [1], 0.281 z-score; in [2], 0.861 z-score; in the experiment with RELB subunit;p50 subunit it was 0.479 z-score. Further, the binding signal in the experiment with RELB subunit;p52 subunit came to 0.874 z-score; in experiment [3], 0.215 z-score; in [4] it was 0.603 z-score.
On to CGAAGATCCCC, for which the binding signal with RELARELA (p65 homodimer) is -0.0141 z-score; with p50p50 homodimer, 0.983 z-score; with p52p52 homodimer, 1.06 z-score; in experiment [1] it was 1.41 z-score; in experiment [2], 1.15 z-score; with RELB subunit;p50 subunit, 1.5 z-score. Moreover, the binding signal with RELB subunit;p52 subunit came to 1.11 z-score; in experiment [3], 1.04 z-score; in experiment [4] it was 1.05 z-score.
Consider GGATTCATCCT, for which the binding signal with RELARELA (p65 homodimer) was -0.727 z-score; with p50p50 homodimer, -2.29 z-score; in the experiment with p52p52 homodimer, -0.817 z-score; in [1] it was -1.18 z-score; in [2], -0.991 z-score; with RELB subunit;p50 subunit, -1.18 z-score. For the same sequence, the binding signal in the experiment with RELB subunit;p52 subunit is -0.967 z-score; in experiment [3], -1.49 z-score; in [4] it was -0.792 z-score.
Regarding GAATACTCCCC, the binding signal with RELARELA (p65 homodimer) worked out at 0.403 z-score; with p50p50 homodimer it was 0.933 z-score; in the experiment with p52p52 homodimer, 0.502 z-score; in experiment [1], 0.707 z-score; in [2], 0.752 z-score; in the experiment with RELB subunit;p50 subunit it was 0.8 z-score. The binding signal was 0.628 z-score in the experiment with RELB subunit;p52 subunit, 0.806 z-score in experiment [3] and 0.479 z-score in experiment [4].
For the sequence AGGATAGCCCT, the binding signal in the experiment with RELARELA (p65 homodimer) was -0.44 z-score; in the experiment with p50p50 homodimer, -1.05 z-score; with p52p52 homodimer, -0.582 z-score; in experiment [1], -0.78 z-score; in [2], -0.902 z-score; with RELB subunit;p50 subunit, -0.841 z-score. Further, the binding signal with RELB subunit;p52 subunit was -0.772 z-score; in experiment [3], -0.982 z-score; in experiment [4] it was -0.688 z-score.
As to GGATTTCTCCT, the binding signal with RELARELA (p65 homodimer) was 0.534 z-score; with p50p50 homodimer, -0.711 z-score; with p52p52 homodimer, -0.416 z-score; in experiment [1] it was -0.294 z-score; in experiment [2], -0.389 z-score; with RELB subunit;p50 subunit, -0.703 z-score. For the same sequence, the binding signal is -0.78 z-score with RELB subunit;p52 subunit, -0.477 z-score in experiment [3] and -0.189 z-score in [4].
For AAAAGGTCCCC, the binding signal with RELARELA (p65 homodimer) worked out at 0.121 z-score; with p50p50 homodimer, 0.934 z-score; in the experiment with p52p52 homodimer, 0.86 z-score; in [1], 0.799 z-score; in [2] it was 0.753 z-score; with RELB subunit;p50 subunit it was 1.08 z-score. Moreover, the binding signal in the experiment with RELB subunit;p52 subunit turned out to be 0.995 z-score; in [3], 0.454 z-score; in experiment [4], 0.594 z-score.
As for GGGTGGGCCCT, the binding signal in the experiment with RELARELA (p65 homodimer) was 0.392 z-score; with p50p50 homodimer, -0.139 z-score; with p52p52 homodimer, -0.133 z-score; in experiment [1], -0.0704 z-score; in experiment [2], -0.184 z-score; with RELB subunit;p50 subunit, -0.392 z-score. Besides, the values for the binding signal (with RELB subunit;p52 subunit; in experiment [3]; in experiment [4]) were -0.318 z-score, -0.304 z-score and 0.357 z-score, respectively.
For the sequence GGAGGAGTCCC, the binding signal in the experiment with RELARELA (p65 homodimer) was determined as 0.299 z-score; with p50p50 homodimer, 0.853 z-score; in the experiment with p52p52 homodimer it was 0.586 z-score; in experiment [1], 0.889 z-score; in [2], 0.831 z-score; with RELB subunit;p50 subunit it was 0.725 z-score. The binding signal with RELB subunit;p52 subunit stood at 0.409 z-score; in experiment [3], 0.717 z-score; in experiment [4], 0.541 z-score.
As to GGATTAGCCCC, the binding signal in the experiment with RELARELA (p65 homodimer) turned out to be 0.514 z-score; in the experiment with p50p50 homodimer it was 0.405 z-score; with p52p52 homodimer it was 0.296 z-score; in experiment [1] it was 0.431 z-score; in [2] it was 0.293 z-score; with RELB subunit;p50 subunit, 0.211 z-score. For the same sequence, the results for the binding signal (with RELB subunit;p52 subunit; in experiment [3]; in experiment [4]) were 0.414 z-score, 0.535 z-score and 0.373 z-score, respectively.
As to CGATGGATCCT, the binding signal is -0.596 z-score with RELARELA (p65 homodimer); -1.5 z-score with p50p50 homodimer; -0.616 z-score in the experiment with p52p52 homodimer; -1.04 z-score in experiment [1]; -1 z-score in [2]; -1.33 z-score with RELB subunit;p50 subunit. Further, the binding signal in the experiment with RELB subunit;p52 subunit was -1.12 z-score; in experiment [3], -1.59 z-score; in experiment [4], -1.01 z-score.
With AGGTGATTCCC, the binding signal worked out at 1.45 z-score in the experiment with RELARELA (p65 homodimer); 0.701 z-score with p50p50 homodimer; 3.04 z-score in the experiment with p52p52 homodimer; 1.59 z-score in [1]; 2.15 z-score in experiment [2]; 1.33 z-score in the experiment with RELB subunit;p50 subunit. In addition, the binding signal amounted to 2.11 z-score with RELB subunit;p52 subunit, 1.81 z-score in experiment [3] and 2.88 z-score in [4].
Turning to GAGTACACCCT, the binding signal is -0.136 z-score in the experiment with RELARELA (p65 homodimer); -0.892 z-score in the experiment with p50p50 homodimer; -0.573 z-score with p52p52 homodimer; -0.83 z-score in experiment [1]; -0.569 z-score in [2]; -0.614 z-score in the experiment with RELB subunit;p50 subunit. For the same sequence, the binding signal in the experiment with RELB subunit;p52 subunit is -0.527 z-score; in experiment [3] it was -0.745 z-score; in experiment [4], -0.376 z-score.
In the case of AAAAAGCCCCC, the binding signal came to 1.22 z-score with RELARELA (p65 homodimer); 1.3 z-score in the experiment with p50p50 homodimer; 2.26 z-score with p52p52 homodimer; 1.98 z-score in experiment [1]; 2.06 z-score in experiment [2]; 2.17 z-score with RELB subunit;p50 subunit. The binding signal with RELB subunit;p52 subunit was 2.06 z-score; in [3], 1.43 z-score; in experiment [4], 2.22 z-score.
